From PubChem BioAssay (NCATS)
Records with an inconclusive call do not appear. Active and inactive are the calls of the source. The call rests on the fitted dose curve; in most records, active means well fitted curve in the direction sought with a large enough effect; inconclusive means small, poorly fitted or top-dose-only effect, or another doubt; inactive means no such curve, though single readings can be large; an effect the other way counts as inactive or inconclusive.

Assays:
[1] = Quantitative High-Throughput drug screen in 47 multiple myeloma cell lines against the NCATS MIPE library collection: MMM1_PLB cell viability assay (AID 1918976); further: nearly all actives have a fitted effect of over 35% in size
How it was run: (§1)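 ATP-based CellTiter-Glo luminescence after 48 h drug exposure (37 °C, 5% CO2) of 500 myeloma cells per well. DMSO-only wells set 100% viability, media-only wells 0%; MIPE 4.0 library added by pin tool.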

[2] = Quantitative High-Throughput drug screen in 47 multiple myeloma cell lines against the NCATS MIPE library collection: MM1R_ATCC cell viability assay (AID 1918981); further: nearly all actives have a fitted effect of over 35% in size
How it was run: as §1

[3] = Quantitative High-Throughput drug screen in 47 multiple myeloma cell lines against the NCATS MIPE library collection: OCIMY7_PLB cell viability assay (AID 1918987); conditions: OCI-MY7 myeloma viability, CellTiter-Glo ATP, 48 h; viability (% of DMSO): at 45.8 µM (top of the series); further: nearly all actives have a fitted effect of over 65% in size
How it was run: as §1

[4] = Quantitative High-Throughput drug screen in 47 multiple myeloma cell lines against the NCATS MIPE library collection: OCIMY5_PLB cell viability assay (AID 1918988); further: nearly all actives have a fitted effect of over 65% in size
How it was run: as §1

[5] = Quantitative High-Throughput drug screen in 47 multiple myeloma cell lines against the NCATS MIPE library collection: OPM1_PLB cell viability assay (AID 1918989); further: nearly all actives have a fitted effect of over 40% in size
How it was run: as §1

[6] = Quantitative High-Throughput drug screen in 47 multiple myeloma cell lines against the NCATS MIPE library collection: U266_ATCC cell viability assay (AID 1919864); further: nearly all actives have a fitted effect of over 35% in size
How it was run: as §1

[7] = Quantitative High-Throughput drug screen in 47 multiple myeloma cell lines against the NCATS MIPE library collection: XG6_PLB cell viability assay (AID 1919865); further: nearly all actives have a fitted effect of over 40% in size
How it was run: as §1

[8] = Quantitative High-Throughput drug screen in 47 multiple myeloma cell lines against the NCATS MIPE library collection: XG1_PLB cell viability assay (AID 1919866); further: nearly all actives have a fitted effect of over 35% in size
How it was run: as §1

[9] = Quantitative High-Throughput drug screen in 47 multiple myeloma cell lines against the NCATS MIPE library collection: VP6_DJ cell viability assay (AID 1919867); further: nearly all actives have a fitted effect of over 40% in size
How it was run: as §1

[10] = Quantitative High-Throughput drug screen in 47 multiple myeloma cell lines against the NCATS MIPE library collection: MM1S_ATCC cell viability assay (AID 1918980); further: nearly all actives have a fitted effect of over 45% in size
How it was run: as §1

[11] = Quantitative High-Throughput drug screen in 47 multiple myeloma cell lines against the NCATS MIPE library collection: L363_DSMZ cell viability assay (AID 1918984); further: nearly all actives have a fitted effect of over 40% in size
How it was run: as §1

[12] = Quantitative High-Throughput drug screen in 47 multiple myeloma cell lines against the NCATS MIPE library collection: KMS34_JCRB cell viability assay (AID 1918985); further: nearly all actives have a fitted effect of over 40% in size
How it was run: as §1

[13] = Quantitative High-Throughput drug screen in 47 multiple myeloma cell lines against the NCATS MIPE library collection: LP1_DSMZ cell viability assay (AID 1918982); further: nearly all actives have a fitted effect of over 35% in size
How it was run: as §1

[14] = Quantitative High-Throughput drug screen in 47 multiple myeloma cell lines against the NCATS MIPE library collection: KMS28PE_JCRB cell viability assay (AID 1918983); further: nearly all actives have a fitted effect of over 35% in size
How it was run: as §1

[15] = Quantitative High-Throughput drug screen in 47 multiple myeloma cell lines against the NCATS MIPE library collection: MOLP8_DSMZ cell viability assay (AID 1918977); further: nearly all actives have a fitted effect of over 45% in size
How it was run: as §1

[16] = Quantitative High-Throughput drug screen in 47 multiple myeloma cell lines against the NCATS MIPE library collection: NCIH929_DSMZ cell viability assay (AID 1918978); further: nearly all actives have a fitted effect of over 35% in size
How it was run: as §1

[17] = Quantitative High-Throughput drug screen in 47 multiple myeloma cell lines against the NCATS MIPE library collection: OCIMY1_PLB cell viability assay (AID 1918979); further: nearly all actives have a fitted effect of over 35% in size
How it was run: as §1

[18] = Quantitative High-Throughput drug screen in 47 multiple myeloma cell lines against the NCATS MIPE library collection: SKMM1_PLB cell viability assay (AID 1919863); conditions: SKMM1 myeloma viability, CellTiter-Glo ATP, 48 h; viability: hits give low values; further: nearly all actives have a fitted effect of over 35% in size
How it was run: as §1
Potency means the concentration at half of the fitted maximal effect.

CC[C@H]1OC(=O)[C@H](C)C(=O)[C@H](C)[C@@H](O[C@H]2O[C@H](C)C[C@H](N(C)C)[C@@H]2O)[C@](C)(OC)C[C@@H](C)C(=O)[C@H](C)[C@H]2N(CCCCn3cnc(-c4cccnc4)c3)C(=O)O[C@]12C
active: Potency [1] 18.7 µM | Potency [2] 16.6 µM | Potency [3] 14.8 µM | Potency [4] 26.4 µM | Potency [7] 4.69 µM | Potency [9] 11.8 µM
inactive: Potency [5] | Potency [6] | Potency [8]

CC[C@@H]1C=C(C)C[C@H](C)C[C@H](OC)[C@H]2O[C@@](O)(C(=O)C(=O)N3CCCC[C@@H]3C(=O)O[C@H](C(C)=C[C@@H]3CC[C@H](Cl)[C@H](OC)C3)[C@H](C)[C@@H](O)CC1=O)[C@H](C)C[C@H]2OC
active: Potency [1] 11.8 µM | Potency [10] 14.8 µM | Potency [11] 10.5 µM | Potency [12] 16.6 µM | Potency [4] 16.6 µM | Potency [8] 14.8 µM

CC(=O)OC1C(C)OC(Oc2c(-c3ccc(O)cc3)oc3cc(O)cc(O)c3c2=O)C(O)C1OC(C)=O (stereo unspecified)
inactive: Potency [13] | Potency [14] | Potency [12] | Potency [8]
active: Potency [1] 2.96 µM | Potency [10] 20.9 µM | Potency [5] 10.5 µM | Potency [6] 18.7 µM

COc1ccc(-c2coc3cc(O)cc(O)c3c2=O)cc1
inactive: Potency [15] | Potency [16] | Potency [17] | Potency [2] | Potency [13] | Potency [14] | Potency [12] | Potency [5] | Potency [8] | Potency [9]

COc1ccc(-c2coc3cc(O)ccc3c2=O)cc1
active: Potency [15] 0.0059 µM
inactive: Potency [17] | Potency [10] | Potency [2] | Potency [13] | Potency [12] | Potency [3] | Potency [5] | Potency [6] | Potency [7] | Potency [8] | Potency [9]

COc1ccc2cc(-c3nc(-c4ccc(S(C)=O)cc4)[nH]c3-c3ccncc3)ccc2c1 (stereo unspecified)
inactive: Potency [15] | Potency [17] | Potency [14] | viability [18] 106%
active: Potency [4] 14.8 µM | Potency [5] 20.9 µM | Potency [8] 23.5 µM

CN[C@@H](C)C(=O)N[C@H]1CN(C(=O)CC(C)C)CC[C@H]2CC[C@@H](C(=O)NC(c3ccccc3)c3ccccc3)N2C1=O
inactive: Potency [15]
active: Potency [16] 11.8 µM | Potency [10] 9.35 µM | Potency [2] 14.8 µM | Potency [3] 10.5 µM | Potency [4] 20.9 µM | Potency [5] 14.8 µM | Potency [7] 1.32 µM | Potency [8] 13.2 µM

COc1cccc2c1CCCC2CCCN1CCN(C2CCCCC2)CC1 (stereo unspecified)
active: Potency [1] 14.8 µM | Potency [10] 20.9 µM | Potency [14] 14.8 µM | Potency [11] 16.6 µM | Potency [3] 13.2 µM | Potency [4] 16.6 µM | Potency [5] 20.9 µM | Potency [7] 23.5 µM | Potency [8] 18.7 µM | Potency [9] 16.6 µM
inactive: Potency [12]

CN(C)Cc1ccc(-c2nc3cccc4c3n2CCNC4=O)cc1
active: Potency [15] 13.2 µM | Potency [16] 18.7 µM | Potency [10] 18.7 µM | Potency [2] 20.9 µM | Potency [13] 23.5 µM | Potency [11] 18.7 µM | Potency [3] 8.33 µM | Potency [4] 20.9 µM | Potency [7] 16.6 µM | Potency [8] 20.9 µM
inactive: Potency [17]

CC(C)(C)NC(=O)Nc1cccc(Nc2ncc(F)c(NC(C)(C)CO)n2)c1
inactive: Potency [15] | Potency [16] | Potency [17] | Potency [6]
active: Potency [3] 2.35 µM | Potency [4] 3.72 µM | Potency [5] 13.2 µM | Potency [7] 20.9 µM | Potency [8] 3.72 µM

CC(=NNC(=S)N1CCC1)c1ccccn1
active: Potency [17] 0.0074 µM | Potency [5] 0.0037 µM | Potency [18] 0.0059 µM
inactive: Potency [15] | Potency [16] | Potency [3]

COc1cccc(-c2cc(=O)c3ccccc3o2)c1N
active: Potency [16] 0.332 µM | Potency [2] 5.9 µM | Potency [3] 2.96 µM | Potency [5] 16.6 µM | Potency [6] 8.33 µM | Potency [8] 1.66 µM | Potency [9] 1.32 µM
inactive: Potency [15]

CCOC(=O)O[C@]1(C(=O)OCCl)CC[C@@H]2[C@H]3CCC4=CC(=O)C=C[C@]4(C)[C@@H]3[C@@H](O)C[C@@]21C
inactive: Potency [15] | Potency [16] | Potency [17] | Potency [2] | Potency [11] | viability [18] 124% | Potency [7] | Potency [8]

C[C@H](NC(=O)c1sccc1OCc1ccc(Cl)cc1)c1ccccc1
active: Potency [1] 16.6 µM | Potency [17] 16.6 µM | Potency [10] 18.7 µM | Potency [13] 16.6 µM | Potency [14] 16.6 µM | Potency [4] 16.6 µM | Potency [18] 18.7 µM

NC(=O)c1cnc(-c2ccc(C3(N)CCC3)cc2)c(-c2ccccc2)c1
inactive: Potency [8]
active: Potency [1] 0.743 µM | Potency [16] 1.48 µM | Potency [2] 7.43 µM | Potency [13] 2.64 µM | Potency [14] 0.332 µM | Potency [4] 0.187 µM | Potency [7] 16.6 µM | Potency [9] 13.2 µM

NC(=O)c1cccc(-c2cc(Nc3ccc(OC(F)(F)F)cc3)ncn2)c1
active: Potency [1] 20.9 µM | Potency [11] 8.33 µM | Potency [5] 18.7 µM | Potency [7] 16.6 µM | Potency [9] 14.8 µM
inactive: Potency [17] | Potency [10]

CS(=O)(=O)N(Cc1ccco1)CC(O)Cn1c2ccccc2c2ccccc21 (stereo unspecified)
inactive: Potency [17] | Potency [11] | Potency [7]
active: Potency [1] 20.9 µM | Potency [14] 5.9 µM | Potency [12] 16.6 µM | Potency [6] 18.7 µM | Potency [8] 20.9 µM

O=c1cc(-c2ccccc2)oc2cc(O)c(O)c(O)c12
inactive: Potency [11]
active: Potency [1] 23.5 µM | Potency [10] 18.7 µM | Potency [2] 23.5 µM | Potency [5] 11.8 µM | Potency [18] 18.7 µM
